PubChem BioAssay AID2283176 (EPA ToxCast)
Inconclusive results are not listed. Active and inactive are the calls of the source. The calls were made as follows: active = hit-call score of the fitted dose curve at least 0.9, where 1 is the maximum; inconclusive = response in the unintended direction; inactive = score below 0.9.

Each molecule was assayed against human MAP Kinase-Activated Protein Kinase 5 (MAPKAPK5), MAPKAPK5 (gene 8550) (UniProt Q8IW41) (assay: NVS_ENZ_hMAPKAPK5: NovaScreen (NVS) Enzymatic Assay for human MAP Kinase-Activated Protein Kinase 5 (MAPKAPK5)).
Sequence of human MAP Kinase-Activated Protein Kinase 5 (MAPKAPK5), MAPKAPK5 (gene 8550) (Q8IW41 whole entry, looked up): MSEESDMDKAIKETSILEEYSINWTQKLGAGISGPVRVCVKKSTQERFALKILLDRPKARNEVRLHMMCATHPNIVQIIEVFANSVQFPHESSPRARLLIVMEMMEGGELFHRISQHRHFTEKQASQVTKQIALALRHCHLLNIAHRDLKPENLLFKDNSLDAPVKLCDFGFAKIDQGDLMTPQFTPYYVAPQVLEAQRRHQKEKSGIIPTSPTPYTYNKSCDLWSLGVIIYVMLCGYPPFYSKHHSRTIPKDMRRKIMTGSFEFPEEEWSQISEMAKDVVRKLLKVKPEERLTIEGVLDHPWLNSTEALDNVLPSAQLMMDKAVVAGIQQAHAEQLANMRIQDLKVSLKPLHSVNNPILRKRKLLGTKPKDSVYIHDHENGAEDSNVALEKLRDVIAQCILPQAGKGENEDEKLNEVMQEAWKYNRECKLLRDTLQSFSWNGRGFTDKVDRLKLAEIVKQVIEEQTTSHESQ
Method: NVS_ENZ_hMAPKAPK5 is a biochemical, single-readout assay that uses extracted gene-proteins in a cell-free assay. Measurements were taken 1 hour after chemical dosing in a 384-well plate.NVS_ENZ_hMAPKAPK5 is one of one assay component(s) measured or calculated from the NVS_ENZ_hMAPKAPK5 assay. It is designed to make measurements of enzyme activity, a form of enzyme reporter, as detected with fluorescence intensity signals by Fluorescence and electrophoretic mobility shift technology.Data from the assay component NVS_ENZ_hMAPKAPK5 was analyzed into 1 assay endpoint. This assay endpoint, NVS_ENZ_hMAPKAPK5, was analyzed in the positive analysis fitting direction relative to DMSO as the negative control and baseline of activity. Using a type of enzyme reporter, loss-of-signal activity can be used to understand changes in the enzymatic activity as they relate to the gene MAPKAPK5. Furthermore, this assay endpoint can be referred to as a primary readout, because this assay […]. To generalize the intended target to other relatable targets, this assay endpoint is annotated to the kinase intended target family, where the subfamily is serine/threonine kinase.
Binding assays used specific radioligands (tritiated, iodinated) with non-radioactive competitive displacement ligands in agonist or antagonist protocols (as indicated) and various reference compounds and inhibitors to titrate specific binding to receptors and transporters. Most enzyme assays (CYPs, kinases, phosphatases, proteases, HDACs) used recombinant protein and specific substrates (fluorescence mostly, some colorimetric and radioactive) and inhibitors, followed by a biochemical separation of substrate and product. All assays for the biochemical HTS were initially run in duplicate at a single concentration (10 uM for CYP450 assays and 25 uM for all others). Assay-chemical combinations meeting a pre-defined threshold (e.g., 30% inhibition and other criteria defined below) were then run in singleton concentration-response format with maximum concentration of 20 uM for CYPs and 50 uM for all others. Each assay was run with positive and negative controls, and concurrent controls on every plate. The follow-up (secondary) screen tested active chemical-pairs in concentration series, as well as a few additional assays not tested in the primary screen, some selected negative inactives, and several cases re-run in the concentration series for confirmatory purposes.
C=C(C)CN(CC)c1c([N+](=O)[O-])cc(C(F)(F)F)cc1[N+](=O)[O-] was tested, and the outcome was “inactive”.
For CNC(=S)S, the outcome was “inactive”.
With S=C1NCCN1 the outcome was “inactive”.
N#Cc1c(Cl)c(Cl)c(Cl)c(C#N)c1Cl was tested, and the outcome was “inactive”.
For CCCC(=NOCC)C1=C(O)CC(CC(C)SCC)CC1=O (stereo not drawn), the outcome was “inactive”.
In the case of CN(C)[C@@H]1C(=O)C(C(N)=O)=C(O)[C@@]2(O)C(=O)C3=C(O)c4c(O)cccc4[C@@](C)(O)[C@H]3[C@H](O)[C@@H]12, the AC50 is reported as 24.2 µM (active).
O=C(O)C(F)(F)C(F)(F)C(F)(F)C(F)(F)C(F)(F)C(F)(F)C(F)(F)F was tested, and the outcome was “inactive”.
With O=S(=O)(O)C(F)(F)C(F)(F)C(F)(F)C(F)(F)C(F)(F)C(F)(F)C(F)(F)C(F)(F)F the AC50 was 44.1 µM (active).
